# High-throughput results deposited in PubChem by National Center for Advancing Translational Sciences (NCATS).
# A selection: hits, their analogues and other compounds. The true share with any hit is near 2.8%.
# GLS inhibitor – qHTS for Inhibitors of Glutaminase (GLS). GLS enzymatic activity, qHTS titration. Potency, µM (series often up to 45.5 µM), hits mostly inhibitors. 0.21% of 410,000 active
#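 Human kidney-isoform GLS in 45 mM KH2PO4 pH 8.2, 0.02% Tween-20, with compound, started with 1mM L-Glutamine (added stock). Glutamate oxidase/HRP/Amplex red coupled fluorescence read at start and after 30 min at RT.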
# HEK293 tox – qHTS of GLP-1 Receptor Inverse Agonists: Cytotox Screen. Potency, µM (series often up to 38.3 µM), actives largely listed as inhibitors. 0.13% of 410,000 active. HEK293 cAMP-luciferase reporter cells, luminescence, 24 h;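 further: loss of luciferase light is scored as toxicity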
#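 Seeding density was 200 cells/uL; after overnight-length (12 h) culture, 23 nL compounds went on for 24 h at 37 °C. Readout used a luciferase detection reagent, luminescence taken after 12 min at room temperature.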
# GLP1R ag – qHTS of GLP-1 Receptor Agonists; Potency, µM (doses to about 45.6 µM), actives largely listed as activators; 0.007% of 380,000 active; HEK293 GLP-1R CRE-luciferase, luminescence, 4-6 h; cells express a hypersensitive GLP-1R form; AID 624172, 2012; Glucagon-like peptide 1 receptor (Homo sapiens), P43220
# KCNH2 3.1 block – qHTS for Inhibitors of KCHN2 3.1: Mutant qHTS; AID 720553, 2013; 0.95% of 340,000 active; U2OS KCNH2 3.1, thallium flux FluxOr; active compounds read low; Potassium voltage-gated channel subfamily H member 2, brain isoform KCNH2 3.1 (human); activity change, % (tested at about 1.8 µM);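 active means maximum activity change below -70%; inconclusive means maximum activity change from -70% to -50%; inactive means maximum activity change above -50%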;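 further: thallium influx rate constant from kinetic fluorescence after stimulation buffer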
#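 Thallium flux via FluxOr fluorescence (Red40 quencher, 45 min loading) in U2OS cells virally expressing the KCNH2 3.1 isoform (1.77 x 10^8 /mL virus, overnight at 37 C). Rate constants from 2-min kinetic reads post-stimulation, normalised to positive and negative controls.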
# hERG WT inh – qHTS for Inhibitors of KCHN2 3.1: Wildtype qHTS; Voltage-gated inwardly rectifying potassium channel KCNH2 (Homo sapiens), Q12809; U2OS, BacMam KCNH2, thallium flux FluxOr; active compounds read low; activity change, % at 1.84 µM; 0.37% of 340,000 active; AID 720551, 2013;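 active means maximum activity change below -70%; inconclusive means maximum activity change between -70% and -50%; inactive means maximum activity change above -50%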
#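 U2OS cells were transduced with wild-type KCNH2 virus (2.03 x 10^8 / mL) for 4 h at room temperature, then cultured overnight at 37 C. Thallium flux was read with FluxOr dye. Rate constants were normalized to DMSO controls.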
# GLP1R inv ag – qHTS of GLP-1 Receptor Inverse Agonists (Inhibition Mode); HEK293 GLP-1R CRE-luciferase, luminescence, 24 h; GLP-1R form is constitutively active; Glucagon-like peptide 1 receptor (Homo sapiens), P43220; AID 624417, 2012; Potency, µM (highest dose often 38.3 µM), hits mostly inhibitors; 1.6% of 410,000 active; further: nearly all actives have a fitted effect of over 55% in size
#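 HEK293 cells stably co-expressing constitutively active GLP-1R and a cAMP-responsive luciferase reporter were seeded in DMEM with 10% Nu serum, given compounds after 12 h, and incubated 24 h at 37 deg C. Luminescence was then read.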
# A number is an active result; . = inactive; ? = inconclusive; / = not tested or not shown. Unless noted, the call rests on the fitted dose curve; in most records, active means well fitted curve in the direction sought with a large enough effect; inconclusive means small, poorly fitted or top-dose-only effect, or another doubt; inactive means no such curve, though single readings can be large; an effect the other way counts as inactive or inconclusive.
SMILES,GLS inhibitor,HEK293 tox,GLP1R ag,KCNH2 3.1 block,hERG WT inh,GLP1R inv ag
O=C(Nc1cc(C(F)(F)F)ccc1-n1cncn1)c1cn2ccccc2n1,.,.,.,-207,-152,.
Cc1cccc2cc(CN(Cc3ccccc3)C(=O)c3cccc(F)c3)c(Cl)nc12,.,.,.,.,.,11µM
OC(CN1C2=NCCN2c2ccccc21)c1ccc(Br)cc1 (configuration not stated),.,?,.,-73,.,?
COc1cc(CCC(=O)OCC(=O)c2ccc[nH]2)cc(OC)c1OC,.,.,.,.,-94,.
COc1ccc(C2c3ccc4ccccc4c3Oc3ncn(CCCO)c(=N)c32)cc1 (configuration not stated),?,?,.,.,.,5.6µM
COc1cc(NC(=O)NC(C)c2c(-n3cccc3)sc3c2CCCC3)cc(OC)c1OC (configuration not stated),.,.,/,/,/,11µM
CCOC(=O)c1ccc(NC(=O)C2(S(=O)(=O)c3ccc(Cl)cc3)CC2)cc1,.,.,/,/,/,?
CC(C)CN1CC(=O)N2C(c3ccccc3)c3[nH]c4ccccc4c3C[C@H]2C1=O (some centres not stated),.,.,.,.,.,10µM
CC(NC(=O)Nc1ccccc1C(F)(F)F)c1c(-n2cccc2)sc2c1CCCC2 (configuration not stated),.,.,/,/,/,?
CC(Sc1ccccc1)C(=O)N1CCN(S(=O)(=O)c2cccc(Br)c2)CC1 (configuration not stated),.,.,.,.,.,?
CCOC(=O)c1c(Nc2cccc(C(=O)OC)c2)nnc(-c2ccccc2)c1-c1ccccc1,.,.,.,/,/,.
Clc1ccc(-c2cc(CN3CCOCC3)no2)cc1,.,.,.,.,.,.
CCN(CC)c1nc(C=Cc2ccc(N(C)C)cc2)c2nccnc2n1,.,.,.,-99.5,-106.9,.
COc1ccccc1NNC(=O)c1cc(C(C)(C)C)nn1Cc1ccccc1,.,.,.,.,.,?
O=C(C1CC1)N1CCc2cc(Br)cc(S(=O)(=O)Nc3ccc(C(F)(F)F)cc3)c21,.,.,.,/,/,?
O=C(Cn1c(=O)oc2cc(S(=O)(=O)N3CCCCC3)ccc21)N1CCCCC1,.,.,.,-106,.,.
O=C(NCc1ccccn1)c1ccccc1OCc1ccccc1Cl,.,.,.,.,.,?
CC(NC(=O)NC1CCCCC1)c1ccc2c(c1)OCO2 (configuration not stated),.,.,.,.,.,?
Cn1nc(-c2ccc(Cl)cc2)c2cc(C(=O)N3CCN(c4ccccc4)CC3)sc21,.,.,.,.,.,.
CSc1ccc(CN(C)C(=O)c2cccc(S(=O)(=O)N3CCN(Cc4ccccc4)CC3)c2)cc1,.,.,.,.,-121.8,11.2µM
COc1ccc(-c2cc3ccccc3n2CC(O)CN2CCN(CCO)CC2)cc1 (configuration not stated),.,.,.,.,.,10µM
CC(=O)c1c(C)oc2c1cc(NS(=O)(=O)c1ccc(C(C)(C)C)cc1)c1ccccc12,.,.,/,/,/,11µM
Cc1ccccc1NC(=O)c1ccccc1N(C)S(=O)(=O)c1ccccc1,.,?,.,.,.,.
CCCCN1C(C(=O)c2ccccc2)=C(OC(C)=O)c2ccccc2S1(=O)=O,.,.,/,/,/,?
N#Cc1ccc(OCC(O)CN2CCC(C(O)(c3ccccc3)c3ccccc3)CC2)cc1 (configuration not stated),.,.,.,-120,-144,?
COC(=O)c1[nH]c2ccccc2c1NC(=O)CN1CCN(C/C=C/c2ccccc2)CC1,.,?,.,-96,-94,?
COC(=O)[C@]1(Cc2ccccc2)N[C@H](c2ccc(-c3cccc(Cl)c3)c(OC)c2)[C@@H]2C(=O)N(C)C(=O)[C@@H]21,.,.,.,?,.,3.2µM
